Measured values from PubChem BioAssay AID504329 (Southern Research Specialized Biocontainment Screening …, 2011).
The campaign covered roughly 340,000 compounds. About 1,000 (0.29%) were called active. No stated cut-off is given here; in the data, inconclusive means inhibition above about 27% without an active follow-up result; inactive means below that. Only a sample is shown. Results with a measured potency or affinity are listed apart.

Experiment: NS1A inhibition, H1N1 influenza, cell based functional assay (AID 504329)
Details: percent inhibition, at 12.5 µM, stronger effect = higher value

Row | SMILES | inhibition
1 | Cc1ccc([N+](=O)[O-])cc1S(=O)(=O)Nc1ccc(OCC(=O)N2CCOCC2)cc1 | -6.07% (inactive)
2 | COC(=O)c1ccccc1S(=O)(=O)NC(=O)c1ccccc1 | -2.87% (inactive)
3 | CCOC(=O)C1CCN(CCC(=O)Nc2ccc(Br)cc2)CC1 | -10.6% (inactive)
4 | CC(Sc1nnc2ccccn12)C(N)=O (configuration not stated) | 7.97% (inactive)
5 | Cc1ccc(S(=O)(=O)Nc2ccccc2C(=O)N2CCCCC2)cc1 | -16.7% (inactive)
6 | COc1ccc(C(=O)Nc2cccc(C)n2)cc1S(=O)(=O)N1CCCc2ccccc21 | 8.43% (inactive)
7 | CC(C)(C)OC(=O)N1C[C@H](O)C[C@H]1C(=O)OCC(=O)c1ccc([N+](=O)[O-])cc1 | 9.24% (inactive)
8 | CN(CC(=O)Nc1ccc(Cl)c(S(=O)(=O)N2CCOCC2)c1)C(=O)c1cccs1 | -3.85% (inactive)
9 | Cc1cnc(C)c(N2CCN(Cc3cn(C)nc3-c3cccc(Cl)c3)CC2)n1 | -9.06% (inactive)
10 | COC(=O)C(C(=O)OC)[C@@H]1C=C[C@H](C[N+](=O)[O-])N(C(C)=O)C1 | -12.3% (inactive)
11 | CCCOc1ccc(CNC(=O)C2CCN(c3nnc(N4CCCC4=O)s3)CC2)cc1 | -2.57% (inactive)
12 | Cc1ccccc1NC(=O)c1c(Cl)nc(C)c(Cl)c1C | -3.05% (inactive)
13 | O=C(NCc1ccncc1)C1CCC(=O)N(CCc2ccc(Cl)cc2)C1 (configuration not stated) | -3.67% (inactive)
14 | Cc1ccc(C(=O)N/N=C\c2cc3c(cc2Br)OCO3)cn1 | -7.88% (inactive)
15 | O=C(NCC1CCCO1)C(=O)N/N=C/c1ccc(O)c(Cl)c1 (configuration not stated) | 11.2% (inactive)
16 | COc1ccc(C(=O)N/N=C/c2cc(Br)ccc2O)cc1OC | -6.16% (inactive)
17 | O=C(N/N=C/c1cc([N+](=O)[O-])ccc1O)c1ccncc1 | -34.5% (inactive)
18 | Cc1ccc(/C=N/NC(=O)C(c2ccncc2)N2CCOCC2)cc1 (configuration not stated) | 3.83% (inactive)
19 | COc1ccc(Br)cc1/C=N/NC(=O)C(c1ccncc1)N1CCOCC1 (configuration not stated) | 2.7% (inactive)
20 | O=C(NCC1CCCO1)C(=O)N/N=C/c1cccc(Cl)c1 (configuration not stated) | 1.01% (inactive)
21 | O=C(CNC(=O)c1ccncc1)N/N=C/c1cc(Br)ccc1O | 2.02% (inactive)

Row | SMILES | inhibition
22 | COC(=O)c1ccc(N2CCN(C)CC2)c(NC(=O)COc2cccc(C)c2)c1 | 8.25% (inactive)
23 | CC12CCC(=O)N1C(C(=O)Nc1ccccc1N1CCOCC1)CS2 (configuration not stated) | 1.95% (inactive)
24 | O=C(CCCC(=O)Nc1ccc(Br)cc1)N/N=C/c1ccccc1 | -7.56% (inactive)
25 | CNC(=S)NN=C(C)CCCC(C)=NNC(=S)NC | -24.1% (inactive)
26 | O=C1c2cccc([N+](=O)[O-])c2C(=O)N1C1CCCCC1 | -11.8% (inactive)
27 | CN1CCN(C(=O)CNC(=O)C23CC4CC(CC(C4)C2)C3)CC1 | -0.78% (inactive)
28 | O=C(N/N=C/c1cccnc1)c1cccc(Cl)c1 | -19.1% (inactive)
29 | O=C(N/N=C/c1coc2ccc(Cl)cc2c1=O)c1ccncc1 | 2.11% (inactive)
30 | O=C(N/N=C/c1ccc(Cl)cc1Cl)c1ccncc1 | -7.47% (inactive)
31 | O=C(N/N=C/c1cc(Cl)ccc1O)c1ccc(Br)cc1 | -2.86% (inactive)
32 | COc1ccc(/C=C(\NC(=O)c2ccco2)C(=O)N2CCOCC2)cc1 | 10.3% (inactive)
33 | CCN(CC)Cc1cc(C(C)(C)C)cc(N2CCOCC2)c1O | 3.29% (inactive)
34 | CCc1cc(=O)[nH]c(SCCc2ccccc2)n1 | 1.92% (inactive)
35 | O=C(NC1CCCC1)C1CCCN1C(=O)Nc1ccccc1 (configuration not stated) | 7.61% (inactive)
36 | CCOc1cccc(-c2c(C(=O)N/N=C(\C)c3cccnc3)nnn2-c2nonc2N)c1 | -0.26% (inactive)
37 | CCOc1cccc(-c2c(C(=O)N/N=C(\C)c3ccncc3)nnn2-c2nonc2N)c1 | 0.12% (inactive)
38 | N=C1c2ccccc2CN1NC(=O)c1ccc(Br)o1 | -1.62% (inactive)
39 | O=[N+]([O-])c1cccc(Nc2c([N+](=O)[O-])ccc3nonc23)c1 | 11.8% (inactive)
40 | Cc1ccc(Nc2c([N+](=O)[O-])ccc3nonc23)c(C)c1 | 24.2% (inactive)
41 | COc1ccccc1CNC(=O)CSC1=NCCS1 | -11.3% (inactive)
42 | CSc1ccccc1OCc1cc(C(=O)NCCN2CCCC(O)C2)no1 (configuration not stated) | 14.2% (inactive)

Row | SMILES | inhibition
43 | CC(NC(=O)COC(=O)C12CC3CC(CC(Br)(C3)C1)C2)c1ccccc1 (configuration not stated) | 4.11% (inactive)
44 | O=C(N/N=C/c1c(O)ccc2ccccc12)c1ccc(Br)o1 | -3.25% (inactive)
45 | O=C(NN=Cc1c(O)ccc2ccccc12)c1ccc2c(c1)OCO2 | 3.47% (inactive)
46 | O=C(N/N=C/c1c(O)ccc2ccccc12)c1cccc(C(F)(F)F)c1 | 5.26% (inactive)
47 | Cc1ccc(C(=O)N/N=C/c2c(O)ccc3ccccc23)cn1 | -7.55% (inactive)
48 | CCOc1ccc2ccccc2c1/C=N/NC(=O)c1ccncc1 | -4.1% (inactive)
49 | O=C(N/N=C\c1c(O)ccc2ccccc12)c1ccc(O)cc1 | 3.55% (inactive)
50 | O=C(N/N=C\c1c(O)ccc2ccccc12)c1cncc(Br)c1 | -2.66% (inactive)
51 | O=C(N/N=C/c1cccc2ccccc12)c1cccnc1 | -1.84% (inactive)
52 | COc1ccc(-c2nnnn2-c2ccc(F)cc2F)cc1 | -3.82% (inactive)
53 | COP(=O)(OC)C1(O)C(=O)Nc2ccc(Br)cc21 (configuration not stated) | -4.97% (inactive)
54 | Nc1c(C(=O)NCc2ccc3c(c2)OCO3)nnn1Cc1ccc(Br)cc1 | 1.55% (inactive)
55 | N#CC(Cc1ccccc1)(Cc1ccccc1)C(=O)NN | -3.45% (inactive)
56 | COC1CCCCC1NS(=O)(=O)c1ccccc1 (configuration not stated) | 1.39% (inactive)
57 | CC(C)C(=O)NC(c1cccc([N+](=O)[O-])c1)c1ccc2cccnc2c1O (configuration not stated) | 17.9% (inactive)
58 | COc1ccc(C(NC(C)=O)c2ccc3cccnc3c2O)c(OC)c1 (configuration not stated) | 20.8% (inactive)
59 | CC(=O)NC(c1ccc(C(C)C)cc1)c1ccc2cccnc2c1O (configuration not stated) | -6.08% (inactive)
60 | CCCCC(=O)NC(c1cccc([N+](=O)[O-])c1)c1ccc2cccnc2c1O (configuration not stated) | 17.2% (inactive)
61 | CC(=O)NC(c1ccc2ccccc2c1)c1ccc2cccnc2c1O (configuration not stated) | 23.8% (inactive)
62 | CC(C)C(=O)NC(c1ccco1)c1ccc2cccnc2c1O (configuration not stated) | 23.1% (inactive)
